Reference: PubChem BioAssay (NCATS)
Records with an inconclusive call do not appear. Calls of active or inactive are those of the source. Unless noted, the call rests on the fitted dose curve; in most records, active means well fitted curve in the direction sought with a large enough effect; inconclusive means small, poorly fitted or top-dose-only effect, or another doubt; inactive means no such curve, though single readings can be large; an effect the other way counts as inactive or inconclusive.

What was measured:
[1] = target: Estrogen receptor (Homo sapiens) (UniProt P03372); experiment: qHTS assay for small molecule antagonists of estrogen receptor alpha signaling (AID 588513; active means well fitted curve in the direction sought with a large enough effect in the signal ratio, with a control signal flat, not every such curve was filed as active; the % refers to the signal ratio; further: on the % scale 0 is the no-effect control and ±100 the full control effect)
Sequence of Estrogen receptor (Homo sapiens) (P03372 whole entry, looked up): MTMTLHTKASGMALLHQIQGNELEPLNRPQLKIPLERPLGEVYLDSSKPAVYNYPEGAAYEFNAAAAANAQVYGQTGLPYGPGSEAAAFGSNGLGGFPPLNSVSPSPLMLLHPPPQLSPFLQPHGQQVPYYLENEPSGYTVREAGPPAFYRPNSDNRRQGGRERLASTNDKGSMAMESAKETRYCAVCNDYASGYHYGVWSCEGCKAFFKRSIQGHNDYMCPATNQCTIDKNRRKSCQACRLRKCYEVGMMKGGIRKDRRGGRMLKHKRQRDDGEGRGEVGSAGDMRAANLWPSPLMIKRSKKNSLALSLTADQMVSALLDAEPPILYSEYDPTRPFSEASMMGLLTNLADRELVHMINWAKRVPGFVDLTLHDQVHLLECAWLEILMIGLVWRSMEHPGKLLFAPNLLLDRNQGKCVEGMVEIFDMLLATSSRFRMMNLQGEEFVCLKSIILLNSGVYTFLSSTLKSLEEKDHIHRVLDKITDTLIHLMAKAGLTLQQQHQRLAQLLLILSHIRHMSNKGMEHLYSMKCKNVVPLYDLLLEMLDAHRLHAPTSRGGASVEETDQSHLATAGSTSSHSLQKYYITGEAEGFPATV
Procedure, shortened: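 Antagonist-mode qHTS in ER-alpha-UAS-bla HEK 293 cells: compound titration, 0.5nM estradiol for 18 h, CCF4 fluorescence, Hill-derived IC50.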

[2] = target: Estrogen receptor (Homo sapiens) (UniProt P03372); experiment: qHTS assay for small molecule agonists of estrogen receptor alpha signaling (AID 588514; calls by dose curve; further: nearly all actives have a fitted effect of over 70% in size; further: potency means the concentration at half of the fitted maximal effect;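 on activation: 0% = vehicle only and 100% = reference agonist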)
Procedure, shortened: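 Fluorescence from CCF4 cleavage reports ER-alpha-driven beta-lactamase expression in HEK 293 cells treated 18 hrs at 37 C. Data normalized to 17-beta-estradiol (20 nM) and DMSO, fitted to Hill equation.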

[3] = target: Glucocorticoid receptor (Homo sapiens) (UniProt P04150); experiment: qHTS assay for small molecule antagonists of glucocorticoid receptor signaling (AID 588533; active means well fitted inhibition curve with a large enough effect in the signal ratio, with a control signal flat, not every such curve was filed as active; the % refers to the signal ratio;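 further: cells stimulated with 2 nM dexamethasone as agonist; on the % scale 0 is the no-effect control and ±100 the full control effect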)
Sequence of Glucocorticoid receptor (Homo sapiens) (P04150 whole entry, looked up): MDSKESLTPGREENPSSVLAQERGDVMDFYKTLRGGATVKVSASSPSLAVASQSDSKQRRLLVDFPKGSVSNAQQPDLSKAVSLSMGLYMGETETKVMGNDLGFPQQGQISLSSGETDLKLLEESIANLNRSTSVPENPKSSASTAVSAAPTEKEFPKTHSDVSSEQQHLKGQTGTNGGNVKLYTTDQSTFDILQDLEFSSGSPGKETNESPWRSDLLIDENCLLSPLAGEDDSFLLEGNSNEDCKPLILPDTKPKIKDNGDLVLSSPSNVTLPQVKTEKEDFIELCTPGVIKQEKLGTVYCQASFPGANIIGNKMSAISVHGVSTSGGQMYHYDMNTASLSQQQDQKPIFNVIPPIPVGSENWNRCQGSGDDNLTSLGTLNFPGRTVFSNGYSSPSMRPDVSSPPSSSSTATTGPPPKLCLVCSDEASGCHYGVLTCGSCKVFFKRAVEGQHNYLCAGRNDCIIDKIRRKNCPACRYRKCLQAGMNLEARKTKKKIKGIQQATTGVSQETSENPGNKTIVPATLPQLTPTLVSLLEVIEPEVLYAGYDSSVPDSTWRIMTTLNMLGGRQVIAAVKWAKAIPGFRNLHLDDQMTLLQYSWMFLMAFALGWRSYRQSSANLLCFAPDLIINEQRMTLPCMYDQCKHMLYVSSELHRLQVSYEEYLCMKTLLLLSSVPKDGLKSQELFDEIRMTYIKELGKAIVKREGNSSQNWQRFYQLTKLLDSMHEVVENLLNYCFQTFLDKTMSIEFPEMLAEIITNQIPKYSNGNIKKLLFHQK
Procedure, shortened: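 Antagonist-mode qHTS: compound titrations added to GRE-bla HeLa cells, then dexamethasone 2 nM final; 18 h, 37 C. CCF4 FRET fluorescence normalized to dexamethasone and DMSO; IC50 from Hill fit.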

[4] = qHTS assay for small molecule antagonists of peroxisome proliferator-activated receptor delta signaling (AID 588535; active means well fitted inhibition curve with a large enough effect in the signal ratio, with a control signal flat, not every such curve was filed as active; the % refers to the signal ratio;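 on max response: cells co-treated with a PPAR-delta agonist as stimulator during compound exposure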); details: HEK293T PPARd-UAS-bla, beta-lactamase FRET ratio, 18 h; 460 nm channel
Procedure, shortened: (§1)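 Antagonist-mode qHTS using GeneBLAzer PPAR-delta-UAS-bla HEK293T cells; compound exposure 18 hrs at 37 C over a titration. Ratiometric CCF4 fluorescence at 460/530 nm; concentration-response points fitted to the Hill equation.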

[5] = target: Peroxisome proliferator-activated receptor delta (Homo sapiens) (UniProt Q03181); experiment: as above
Sequence of Peroxisome proliferator-activated receptor delta (Homo sapiens) (Q03181 whole entry, looked up): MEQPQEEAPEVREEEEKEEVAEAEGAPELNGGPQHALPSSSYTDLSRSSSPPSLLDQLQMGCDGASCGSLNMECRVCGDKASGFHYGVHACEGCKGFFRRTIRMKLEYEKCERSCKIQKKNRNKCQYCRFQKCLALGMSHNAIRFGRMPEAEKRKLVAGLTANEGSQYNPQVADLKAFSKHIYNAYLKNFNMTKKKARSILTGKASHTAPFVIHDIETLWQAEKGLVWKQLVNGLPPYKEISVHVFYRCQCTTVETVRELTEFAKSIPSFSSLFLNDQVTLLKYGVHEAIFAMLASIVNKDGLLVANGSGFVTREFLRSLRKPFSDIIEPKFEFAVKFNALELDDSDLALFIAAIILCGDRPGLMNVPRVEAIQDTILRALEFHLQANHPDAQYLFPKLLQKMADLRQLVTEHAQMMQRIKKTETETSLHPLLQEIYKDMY
Procedure, shortened: as §1

[6] = target: Peroxisome proliferator-activated receptor gamma (Homo sapiens) (UniProt P37231); experiment: qHTS assay for small molecule agonists of peroxisome proliferator-activated receptor gamma signaling (AID 588536; active means well fitted curve in the direction sought with a large enough effect in the signal ratio, with a control signal flat, not every such curve was filed as active; the % refers to the signal ratio;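 further: 0% = DMSO basal wells and 100% = rosiglitazone at 2 µM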)
Sequence of Peroxisome proliferator-activated receptor gamma (Homo sapiens) (P37231 whole entry, looked up): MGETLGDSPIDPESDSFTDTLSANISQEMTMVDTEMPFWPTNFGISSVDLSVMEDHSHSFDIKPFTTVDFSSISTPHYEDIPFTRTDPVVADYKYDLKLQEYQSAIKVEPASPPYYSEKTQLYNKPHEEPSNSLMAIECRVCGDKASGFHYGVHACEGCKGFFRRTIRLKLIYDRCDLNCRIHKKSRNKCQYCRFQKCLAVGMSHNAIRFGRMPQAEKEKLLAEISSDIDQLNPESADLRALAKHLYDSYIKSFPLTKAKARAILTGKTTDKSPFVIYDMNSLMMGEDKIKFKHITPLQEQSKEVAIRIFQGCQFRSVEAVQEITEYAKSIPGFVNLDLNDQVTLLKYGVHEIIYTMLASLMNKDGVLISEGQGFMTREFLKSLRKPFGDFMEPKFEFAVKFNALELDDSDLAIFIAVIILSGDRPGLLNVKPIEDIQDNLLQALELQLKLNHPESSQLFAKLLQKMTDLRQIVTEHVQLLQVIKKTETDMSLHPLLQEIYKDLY
Procedure, shortened: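 Compound treatment: 16 h, 37 C, HEK293 GeneBLAzer cells. Detection: CCF4, 2 h RT. Values: Hill-fit EC50, efficacy as % of 2 uM rosiglitazone.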

[7] = qHTS assay for small molecule agonists of retinoid X receptor alpha signaling (AID 588544; calls by dose curve;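 on activation: 0% = DMSO basal wells and 100% = reference agonist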); details: HEK293T RXRa-UAS-bla, beta-lactamase reporter, 18 h; 530 nm emission
[8] = target: Retinoic acid receptor RXR-alpha (Homo sapiens) (UniProt P19793); experiment: as above
Sequence of Retinoic acid receptor RXR-alpha (Homo sapiens) (P19793 whole entry, looked up): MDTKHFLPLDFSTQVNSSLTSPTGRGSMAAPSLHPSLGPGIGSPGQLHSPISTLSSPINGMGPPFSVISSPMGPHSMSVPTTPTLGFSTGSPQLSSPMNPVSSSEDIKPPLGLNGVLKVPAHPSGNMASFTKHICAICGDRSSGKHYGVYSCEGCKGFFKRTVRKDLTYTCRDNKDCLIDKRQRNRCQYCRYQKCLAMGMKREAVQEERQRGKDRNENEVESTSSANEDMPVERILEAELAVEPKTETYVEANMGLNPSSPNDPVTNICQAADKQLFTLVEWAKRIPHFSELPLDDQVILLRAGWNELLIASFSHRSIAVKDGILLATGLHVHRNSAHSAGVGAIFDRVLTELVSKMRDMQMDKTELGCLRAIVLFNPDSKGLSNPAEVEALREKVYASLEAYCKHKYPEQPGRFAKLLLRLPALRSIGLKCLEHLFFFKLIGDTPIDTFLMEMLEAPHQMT

[9] = target: Thyroid hormone receptor beta (Homo sapiens) (UniProt P10828); experiment: qHTS assay for small molecule agonists of thyroid hormone receptor beta signaling (AID 588545; calls by dose curve;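 further: 0% = DMSO only and 100% = 10 nM T3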)
Sequence of Thyroid hormone receptor beta (Homo sapiens) (P10828 whole entry, looked up): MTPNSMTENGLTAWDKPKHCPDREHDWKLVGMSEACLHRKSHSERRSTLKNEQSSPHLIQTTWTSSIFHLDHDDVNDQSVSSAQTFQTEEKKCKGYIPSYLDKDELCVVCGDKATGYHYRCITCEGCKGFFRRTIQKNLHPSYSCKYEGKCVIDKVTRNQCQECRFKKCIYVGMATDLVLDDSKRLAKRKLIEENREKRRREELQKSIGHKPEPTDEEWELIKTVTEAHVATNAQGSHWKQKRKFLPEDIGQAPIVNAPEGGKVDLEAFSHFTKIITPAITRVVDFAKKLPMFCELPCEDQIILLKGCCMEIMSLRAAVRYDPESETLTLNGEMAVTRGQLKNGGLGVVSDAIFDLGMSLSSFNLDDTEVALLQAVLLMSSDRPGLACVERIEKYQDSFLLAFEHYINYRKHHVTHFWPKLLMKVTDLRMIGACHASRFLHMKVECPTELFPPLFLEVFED
Procedure, shortened: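 TR-UAS-bla-GripTite HEK 293 cells in medium with 2% charcoal/dextran FBS, 0.1 mM NEAA and 1 mM sodium pyruvate were treated with titrated compounds for 18 hrs at 37 C. Beta-lactamase reporter was read with CCF4 dye (ex 405, em 460/530 nm); EC50 from Hill fits.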

[10] = qHTS assay for small molecule antagonists of retinoid X receptor alpha signaling (AID 588546; active means well fitted inhibition curve with a large enough effect in the signal ratio, with a control signal flat, not every such curve was filed as active; the % refers to the signal ratio;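 further: cells stimulated with 9-cis-retinoic acid as agonist; on the % scale 0 is the no-effect control and ±100 the full control effect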); details: HEK293T RXRa-UAS-bla, beta-lactamase ratio, antagonist mode; measured here: W530 green channel, cytotoxicity proxy
Procedure, shortened: (§2)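 Beta-lactamase reporter inhibition, read as CCF4 fluorescence ratio (ex 405, em 460/530 nm) after 2 h at RT. HEK293T UAS-bla cells, 2500/well, were stimulated with 9-cis-RA at 500 or 100 nM final alongside test compound for 18 h at 37 C.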

[11] = target: Retinoic acid receptor RXR-alpha (Homo sapiens) (UniProt P19793); experiment: as above; details: HEK293T RXRa-UAS-bla, beta-lactamase ratio, antagonist mode
Procedure, shortened: as §2

[12] = qHTS assay for small molecule activators of the nuclear factor-kappa B (NF-kB) signaling pathway (AID 651749; active means well fitted activation curve with a large enough effect in the signal ratio; the % refers to the signal ratio; further: series mostly up to about 77 µM; % of control where 0% means no effect); details: NF-kB-bla ME-180 cells, beta-lactamase FRET ratio, 16 h; activation: stronger effect = higher value
Procedure, shortened: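 FRET-based beta-lactamase detection in ME-180 cells reports NF-kB response-element-driven transcription following overnight (16 hr) compound treatment.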

[13] = qHTS assay for environmental chemicals that activate the Aryl hydrocarbon Receptor (AhR) signaling pathway (AID 651777); details: 1A2-DRE human hepatoma cells, luciferase, 24 h; activation: stronger effect = higher value; further: % of control where 0% means no effect; nearly all actives have a fitted effect of over 15% in size
Procedure, shortened: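 1A2-DRE human hepatoma reporter line; 1,200 cells/well; cmpd or DMSO 24 h, 37 C/5% CO2; One-Glo 30 min RT; luciferase lum.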

[14] = target: Peroxisome proliferator-activated receptor alpha (Homo sapiens) (UniProt Q07869); experiment: qHTS assay for small molecule agonists of the peroxisome proliferator-activated receptor alpha (PPARalpha) signaling pathway (AID 651778); details: PathHunter PPARalpha complementation, chemiluminescence, 6 h; max response: stronger effect = higher value; further: % of control where 0% means no effect
Sequence of Peroxisome proliferator-activated receptor alpha (Homo sapiens) (Q07869 whole entry, looked up): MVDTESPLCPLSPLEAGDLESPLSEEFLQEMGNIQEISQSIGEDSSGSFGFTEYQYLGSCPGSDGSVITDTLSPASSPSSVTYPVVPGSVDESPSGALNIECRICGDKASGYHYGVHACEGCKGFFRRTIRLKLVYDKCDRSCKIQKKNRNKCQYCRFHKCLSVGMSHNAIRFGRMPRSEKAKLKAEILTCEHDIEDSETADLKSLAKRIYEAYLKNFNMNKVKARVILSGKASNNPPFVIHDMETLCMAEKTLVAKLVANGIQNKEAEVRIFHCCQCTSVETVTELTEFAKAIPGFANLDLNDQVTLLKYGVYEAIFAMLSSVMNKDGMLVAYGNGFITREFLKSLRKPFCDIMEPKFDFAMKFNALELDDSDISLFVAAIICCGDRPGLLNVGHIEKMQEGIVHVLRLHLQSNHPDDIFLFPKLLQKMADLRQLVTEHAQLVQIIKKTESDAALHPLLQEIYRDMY
Procedure, shortened: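 Chemiluminescence from complemented enzyme reported PPARalpha activation in cells after 6 hr of compound treatment at 37 C. The detection reagent was incubated for 60 min at room temperature, and compounds were scored as agonists.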

[15] = qHTS assay for small molecule agonists of the antioxidant response element (ARE) signaling pathway measured by Nrf2-dependant transcriptional activity (AID 720636; active means well fitted curve in the direction sought with a large enough effect in the repeat runs; an effect the other way counts as inactive or inconclusive;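 further: HepG2 cells with an ARE-driven luciferase reporter; % of control where 0% means no effect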)
Procedure, shortened: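 Cells: ARE-luc HepG2 with Nrf2-responsive luciferase. Medium contained 1% dialyzed FBS. Compound exposure lasted 16 hr at 37 C and 5% CO2, followed by ONE-Glo luciferase detection.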

[16] = qHTS assay for small molecule agonists of the antioxidant response element (ARE) signaling pathway measured by Nrf2-dependant transcriptional activity - cell viability counter screen (AID 720653; active means well fitted curve in the direction sought with a large enough effect in the repeat runs; an effect the other way counts as inactive or inconclusive; further: on the % scale 0 is the no-effect control and ±100 the full control effect); details: ARE-bla HepG2 viability, CellTiter-Glo ATP luminescence, 16 h; max response: stronger effect = lower value
Procedure, shortened: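 Cytotoxicity counter screen: intracellular ATP quantified by CellTiter-Glo luminescence in the same ARE-bla HepG2 plates, after 16 h compound exposure and a 2 h beta-lactamase substrate step.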

[17] = qHTS assay for cell viability of HEK293 cells (AID 743288); details: ATP luminescence (CellTiter-Glo), 18 h; max response: stronger effect = lower value; further: on the % scale 0 is the no-effect control and ±100 the full control effect; nearly all actives have a fitted effect of over 50% in size
Procedure, shortened: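 HEK293, 18 h, 37 C, ATP luminescence. Cells at 2,000/well were allowed at least 5 h to settle before dosing; CellTiter-Glo developed 30 min at RT.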

[18] = qHTS assay for cell viability of the p53RE-bla HCT-116 cell line (AID 743292); further: on the % scale 0 is the no-effect control and ±100 the full control effect; nearly all actives have a fitted effect of over 55% in size
Procedure, shortened: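 HCT-116 p53RE-bla cells seeded 4,000/well; 5 h at 37 C; compound (DMSO) added; 16 h at 37 C; CellTiter-Glo added, 30 min RT; luminescence read.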

[19] = target: Nuclear receptor subfamily 1 group I member 2 (Rattus norvegicus) (UniProt Q9R1A7); experiment: qHTS assay for small molecule activators of the rat pregnane X receptor (rPXR) signaling pathway (AID 651751; call rule not given here; further: 0% is about no effect); details: rPXR reporter cells, luciferase (One-Glo), 24 h
Sequence of Nuclear receptor subfamily 1 group I member 2 (Rattus norvegicus) (Q9R1A7 whole entry, looked up): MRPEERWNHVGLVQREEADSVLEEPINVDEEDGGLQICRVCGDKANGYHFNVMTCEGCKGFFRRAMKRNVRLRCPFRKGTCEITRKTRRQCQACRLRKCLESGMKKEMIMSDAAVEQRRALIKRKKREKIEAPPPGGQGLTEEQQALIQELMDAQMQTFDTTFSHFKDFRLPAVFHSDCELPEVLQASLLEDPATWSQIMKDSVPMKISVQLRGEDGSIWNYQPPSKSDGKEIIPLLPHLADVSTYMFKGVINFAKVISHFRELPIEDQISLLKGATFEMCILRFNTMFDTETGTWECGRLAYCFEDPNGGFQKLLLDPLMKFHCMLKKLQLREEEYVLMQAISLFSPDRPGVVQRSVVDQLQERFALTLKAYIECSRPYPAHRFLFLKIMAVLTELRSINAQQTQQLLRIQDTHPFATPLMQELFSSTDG

[20] = qHTS assay for small molecule activators of the human pregnane X receptor (PXR) signaling pathway (AID 720659; call rule not given here; further: 0% is about no effect)

CC/C=C\CCOC(=O)c1ccccc1O
-9.64%: max response [7]
active: Potency [2] 25.1 µM
-7.38%: max response [10]
-19.1%: max response [4]
inactive: Potency [1] | Potency [3] | Potency [5] | outcome [6] | Potency [8] | Potency [9] | max response [11] 0.792% | activation [12] -0.397% | activation [13] 1.45% | max response [14] 0.589% | Potency [15] | max response [16] 6.72% | max response [17] 0.746% | Potency [18] | max response [19] 5.21% | outcome [20]

CCC(C)(C)C1CCC(O)CC1 (stereo unspecified)
-12.1%: max response [4]
-12.5%: max response [7]
9.01%: max response [10]
inactive: Potency [1] | Potency [2] | Potency [5] | Potency [8] | Potency [9] | max response [11] -29.4% | activation [12] -0.533% | activation [13] -0.126% | max response [14] -0.406% | Potency [15] | max response [16] -8.65% | max response [17] -3.71% | Potency [18] | max response [19] -1.01% | outcome [20]

O=C(Cl)c1cc(Cl)cc(Cl)c1
3.33%: max response [10]
inactive: Potency [1] | Potency [2] | Potency [3] | Potency [5] | outcome [6] | Potency [8] | Potency [9] | max response [11] -11.9% | activation [12] -1.64% | activation [13] 2.73% | max response [14] -3.03% | Potency [15] | max response [16] -8.26% | max response [17] -4.86% | Potency [18] | max response [19] 2.44% | outcome [20]
-4.35%: max response [7]
16%: max response [4]

CC(C)(C)C1CCC(O)CC1 (stereo unspecified)
inactive: Potency [1] | Potency [2] | Potency [3] | Potency [5] | outcome [6] | Potency [9] | max response [11] 3.31% | activation [12] 0.471% | Potency [15] | max response [16] 2.04% | max response [17] 1.92% | Potency [18] | max response [19] 1.71% | outcome [20]
-7.35%: max response [4]
-0.1%: max response [10]

CCCCCCCC(=O)OC
14.7%: max response [7]
-15%: max response [10]
inactive: Potency [1] | Potency [2] | Potency [5] | outcome [6] | Potency [8] | Potency [9] | max response [11] -8.88% | activation [12] -1.19% | activation [13] -2.72% | max response [14] -3.16% | Potency [15] | max response [16] 0.0694% | max response [17] -6.4% | max response [19] 2.14% | outcome [20]
18.8%: max response [4]

CC(C)CCCCCOC(=O)CS
-2.29%: max response [10]
inactive: Potency [1] | Potency [2] | Potency [3] | outcome [6] | Potency [8] | Potency [9] | max response [11] -5.77% | activation [12] 3.32% | activation [13] -0.874% | max response [14] 0.461% | Potency [15] | max response [16] -0.966% | max response [17] -8.32% | max response [19] -1.37% | outcome [20]
-0.354%: max response [7]

CCCCCCCCCCCCCCC(=O)OC
inactive: Potency [1] | Potency [2] | Potency [3] | Potency [5] | outcome [6] | Potency [8] | Potency [9] | max response [11] 8.47% | activation [12] 0.418% | activation [13] -1.03% | max response [14] -0.882% | max response [16] -2.69% | max response [17] -7.2% | Potency [18] | max response [19] -2.84% | outcome [20]
-9.41%: max response [10]
2.13%: max response [7]
-7.18%: max response [4]

c1cc(-c2ccncc2)ccn1
inactive: Potency [1] | Potency [2] | Potency [3] | outcome [6] | Potency [8] | Potency [9] | max response [11] -37.6% | activation [12] -1.45% | activation [13] 0.354% | max response [14] 0.638% | Potency [15] | max response [16] -5.96% | max response [17] -10.3% | max response [19] -2.25% | outcome [20]
17.1%: max response [10]
22%: max response [7]

OCCOCCOCCOCCO
inactive: Potency [1] | Potency [2] | Potency [3] | Potency [5] | Potency [8] | Potency [9] | max response [11] -5.67% | activation [12] -0.834% | activation [13] 2.06% | max response [14] -1.11% | max response [16] 2.46% | max response [17] -2.22% | Potency [18]
-7.24%: max response [10]
4.51%: max response [7]
-5.22%: max response [4]

C=CCCCCCCCCC=O
-4.83%: max response [10]
-12%: max response [7]
14.1%: max response [4]
inactive: Potency [1] | Potency [2] | Potency [3] | Potency [5] | outcome [6] | Potency [8] | Potency [9] | max response [11] -16.9% | activation [12] -0.972% | activation [13] 0.287% | max response [14] -1.39% | Potency [15] | max response [16] 3.17% | max response [17] -14% | Potency [18] | max response [19] -2.8% | outcome [20]
